This test relates to PPARg:RXRa IVT, anti-PPARg (NR concentration 270 nM, RXRa partner concentration 90 nM). The test can be described thus: PBM binding z-score (relative to random genomic background probes); higher = stronger binding; sequences stand for … in GC…GCGATTGACAGCGTAGAATGAAGG
The essentials:
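Antibodies against each partner of ligand-free nuclear receptor dimers (one per run) detected binding on custom Agilent 4×180K protein-binding microarrays after 1 h incubation. The double-stranded probes had 34-nt variable regions carrying direct-repeat seeds, single-nucleotide variants, half-site ablations and random human genomic background sequences. Binding z-scores, from regression-normalized fluorescence, use the random background probes as reference.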
In turn, TGAATGAGGTTAAAGATCTGGGAACGTGGCGTCG showed a PBM binding z-score of 2.86.

CTCGCAAGGTCGGTTGAGGTGAGTATACGGATAA showed a PBM binding z-score of 0.241.

Regarding CCACACAGGTGAAAGGTAACTCAGTCTGGTACGC, the PBM binding z-score was found to be 3.2.

On to CCTACTGCGCCAAGGTCATTGATCAGTCAAAGCA, for which the PBM binding z-score stood at 0.978.

The sequence TCTATTAGTTGAAGTGCAACCGACGAGTCCGTTT came in with a PBM binding z-score of 0.306.

In turn, AGAACGAGGGCAATGAGTAGATAGCACGGGTGGC registered a PBM binding z-score of 2.75.

For the sequence TTGCCAAGGTGAAGGTCGTTGATCCCTCTGTAGA, the PBM binding z-score was 2.3.

The sequence TCTAGTTGGTCACGGAGGTCACACACGACGGGTA gave a PBM binding z-score of 4.2.

The sequence ACAGACAGGTTAGTGAAGGTAACTCAGCTGGACG registered a PBM binding z-score of 0.407.

Sequence GCGATTGGGGCAAAGCAGGTTACCATAAGGTTGG returned a PBM binding z-score of 1.69.

In turn, ATCTCTAGGTAAGACTCCGTTCAGTGAAGAACGC had a PBM binding z-score of 1.25.

In the case of CCGACTGGGCCACGAAAGGTCATTGATTCAGTGA, the PBM binding z-score worked out at 4.28.

With AATACAGGGTCATTGTAGGCCAGAGTACGCACAG, the PBM binding z-score amounted to 4.77.

For the sequence TTACCAAGGTGAGCTGAGGTCGTGGATCCAACTC, the PBM binding z-score worked out at 2.05.

TCTATTAGTTGATTAGGGCAACCGCAACAGCGGA gave a PBM binding z-score of 1.59.

As to AGTCAAAGTTCATCTAGGTAACCTAAGATATGCT, the PBM binding z-score came out at 3.71.

TCAGACAGGTGAAGGTAACGCAGGTACGCAGTCG came in with a PBM binding z-score of 1.24.

As to AGAATGAGGTTATATGTAGATCAGGGAAGAAAGT, the PBM binding z-score was 2.52.

As for GCTCGGAGGACAAGGTCAGAGATTTGTCCGTAGA, the PBM binding z-score came out at 0.673.

Consider TCTGCTAGGTCAGTTGGTCAGGTAACGAGCTGCC, for which the PBM binding z-score was determined as 3.24.

Consider CCTCGGAGGACTACAGGAGGTCAGAGCTGCCAGA, for which the PBM binding z-score was -0.34.

The sequence GGAACGACGGCAAGTTGATAGCAGAGTTTGATGG came in with a PBM binding z-score of -0.312.

In turn, ATCTCTAGGTAAAGATAGTTCTGTGAATGCAAAT yielded a PBM binding z-score of 1.5.

Sequence CGTCCAGGGTCAGAGAGGTCAGTGAATGCCGAGT had a PBM binding z-score of 2.32.

TCTAGTTGGTCACGGAGGTCACACCCGACGGGTA gave a PBM binding z-score of 4.28.

Take TCATATAGGTAAATGCTAAGTGAAAGTCCGATCT: the PBM binding z-score came to 2.11.

TCTGCTAGGTCAGCTGGTCAGCTAACGAGCTGCC had a PBM binding z-score of 2.82.

Consider CTACCAAGGTGAACAAGGGCGTTGATTACTATTC, for which the PBM binding z-score came out at 2.55.

AGTCAAAGTTCAAGACGAGGTAACGTAAAGCACG yielded a PBM binding z-score of 2.85.

The sequence GCTGCTAGGTCAGGTTGATCAGCTAACGGGTACG gave a PBM binding z-score of 2.17.

The sequence CCTTACGGGTCAAGGTTTTAGCACGGGTGGTACG gave a PBM binding z-score of 3.36.

TGAATGAGGTTATGAGATCAGGGAACGTTGCAAA registered a PBM binding z-score of 2.1.

Sequence AGAACGAGGGCACGCTGAGTTCATAGCAGAGTAG yielded a PBM binding z-score of 3.89.

AGTCAAAGTTCACTAGGTAACCTAAGATTCAGCT had a PBM binding z-score of 5.17.

In turn, GTACCAAGGTGAATAGGTCGTGGATGAGTAGGCG came in with a PBM binding z-score of 2.87.

Consider CTCCAAAGGTCGTGCTCAGGTGAGTATACCAAAC, for which the PBM binding z-score amounted to 1.49.

TGATATAGGTAAACAGGTGAAAGTCCGTAAGTTA had a PBM binding z-score of 5.64.

Sequence TCTATTAGTAGATTAGGGCAACCGAAACAGCGGA registered a PBM binding z-score of 1.17.

Sequence CGTCCAAGGTCATAGGAGGTCAGTGAGGACAGAT came in with a PBM binding z-score of 4.55.

In the case of TCTCGGAGGACACGGAAGGTCAGAGCTCGACATC, the PBM binding z-score was found to be 1.13.

Source of the values: the supplement of paper PMC6555819.
